The campaign covered roughly 340,000 compounds. About 2,000 (0.59%) were called active. Rule as the data show it: active = activation mostly above about 9.5% (no sharp cut-off); inactive = mostly below about 7.6%. This excerpt belongs to a sample that is enriched for actives.
What follows are compounds tested against 5-hydroxytryptamine receptor 5A (Homo sapiens) (UniProt P47898) (assay: activation of human 5-HT5A receptor – cell-based, luminescence, full-deck HTS, counter-screen for OPRM1-OPRD1 heterodimer agonist project, primary screen (AID 504692;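 also: 0% = cells with vehicle only and 100% = reference agonist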)). Settings: HTR5A agonist assay, at 9.3 µM, active compounds read high.
Chain of 5-hydroxytryptamine receptor 5A (Homo sapiens) (P47898 whole entry, looked up): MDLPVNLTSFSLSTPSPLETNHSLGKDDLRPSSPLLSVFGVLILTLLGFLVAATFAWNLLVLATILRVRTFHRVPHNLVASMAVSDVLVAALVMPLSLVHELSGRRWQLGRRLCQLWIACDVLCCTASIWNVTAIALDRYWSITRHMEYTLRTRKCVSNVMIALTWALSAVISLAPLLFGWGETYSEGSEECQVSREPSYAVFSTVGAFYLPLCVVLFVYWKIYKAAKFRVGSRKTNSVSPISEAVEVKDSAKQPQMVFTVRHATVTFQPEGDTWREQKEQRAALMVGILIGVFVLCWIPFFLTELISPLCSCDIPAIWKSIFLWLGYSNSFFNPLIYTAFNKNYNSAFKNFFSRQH

Row | Compound | activation
1 | O=C(Nc1ccc(Cl)cn1)c1ccc2c(c1)OCCO2 | 1.65% (inactive)
2 | CC(OC(=O)CCc1nc(=O)c2ccccc2n1C)C(=O)NCc1ccc2c(c1)OCO2 (stereo not given) | -4.46% (inactive)
3 | O=C(NCCS(=O)(=O)c1ccc(Br)cc1)c1ccccc1Cl | 0.17% (inactive)
4 | CNC(=S)NNC(=O)c1sccc1OCc1ccccc1 | 6.65% (inactive)
5 | Cc1noc(C)c1S(=O)(=O)Nc1cc(C(F)(F)F)ccc1N1CCOCC1 | -0.69% (inactive)
6 | O=C(c1ccc(Oc2ccc(Cl)cc2)c([N+](=O)[O-])c1)N1CCCC1 | 11% (active)
7 | COCCCn1c(-c2cccs2)nc2nc3ccccc3nc21 | -0.51% (inactive)
8 | CN(CC(=O)Nc1ccc(S(=O)(=O)N2CCCC2)cc1)Cc1ccc(Cl)c(Cl)c1 | -1.38% (inactive)
9 | CC(C)Oc1ccc(C(=O)NCC(=O)Nc2ccc3c(c2)CCC3)cc1 | -1.62% (inactive)
10 | Cc1ccc(C)c(Cn2nnc3c(=O)[nH]c(C(=O)Nc4ccc(F)cc4)nc32)c1 | -2.89% (inactive)
11 | Cc1ccc(-n2c(=O)cc(N3CCN(Cc4ccccc4)CC3)[nH]c2=O)cc1 | 7.71% (inactive)
12 | CCOC(=O)c1c(-c2ccc(C)cc2C)csc1NC(=O)CSc1nnnn1C | 0.24% (inactive)
13 | CC(=O)c1cccc(NC(=O)C2CCN(C(=O)c3ccccc3Cl)CC2)c1 | 1.54% (inactive)
14 | Cc1cc(NC(=O)COc2ccc([N+](=O)[O-])cc2)no1 | -2.97% (inactive)
15 | Cc1cc(OCCN2CCCC2)ccc1C(C)C | 8.01% (inactive)
16 | CCc1ccc(NC(=O)CN2C(=O)COc3ccc(S(=O)(=O)N4CCCC4)cc32)cc1 | 0.59% (inactive)
17 | CCn1c(SCC(=O)N/N=C/c2ccccc2OCC(=O)O)nnc1-c1ccc(C(C)(C)C)cc1 | -0.31% (inactive)
18 | CN(Cc1cccnc1)C(=O)c1cc(COc2ccc3ncccc3c2)on1 | 11.7% (active)
19 | CC(=O)COc1ccc2c(-c3ccccc3)cc(=O)oc2c1 | 15.1% (active)
20 | c1cc(-c2nn[nH]n2)ccc1CN1CCCCC1 | 19.3% (active)
21 | O=C(Cc1ccc(Br)cc1)N1CCN(c2ccccn2)CC1 | 0.82% (inactive)
22 | Cc1ccc(S(=O)(=O)/N=C(/Nc2ccc3[nH]c(=O)[nH]c3c2)c2ccccc2)cc1 | 3.44% (inactive)
23 | Cc1onc(C(=O)Nc2ccc3c(c2)OCO3)c1[N+](=O)[O-] | 14.2% (active)
24 | Cc1c(-c2ccccc2)n[nH]c1C(=O)N=Nc1c(O)[nH]c2ccccc12 | 12.7% (active)

Row | Compound | activation
25 | Cc1nn(CC(=O)Nc2ccc3c(c2)OCO3)c(C)c1[N+](=O)[O-] | 6.4% (inactive)
26 | CCOc1ncccc1C(=O)OCC(=O)N1c2ccccc2CC1C (stereo not given) | -1.04% (inactive)
27 | O=C(COC(=O)/C=C/c1ccc(S(=O)(=O)N2CCCCCC2)cc1)NCc1ccccc1Cl | -5.05% (inactive)
28 | Cc1cccc(C)c1NC(=O)Nc1ccccc1-n1ccnc1 | 2.52% (inactive)
29 | COc1cc(OC)cc(C(=O)Nc2ccc(-c3nc4ccccc4o3)c(O)c2)c1 | 13.9% (active)
30 | CCOc1ccc(CN(Cc2ccco2)C(c2cccs2)c2nnnn2C(C)(C)C)cc1 (stereo not given) | -2.19% (inactive)
31 | CCOC(=O)[C@H]1CCC[C@@H](NS(=O)(=O)c2ccc(NC(C)=O)cc2)C1 | 12.5% (active)
32 | CCCCCOC(=O)c1ccc(N2C(=O)C3C4C=CC(C4)C3C2=O)cc1 (stereo not given) | -1.59% (inactive)
33 | Cc1noc(C)c1S(=O)(=O)N(CC(=O)NCc1ccc(Cl)cc1)c1ccc2c(c1)OCO2 | 1.78% (inactive)
34 | CCCCCN(C(=O)NC(=O)Nc1ccccc1OC)S(C)(=O)=O | -1.57% (inactive)
35 | Cc1ccc(CN2CCN(Cc3ccc(OCCO)cc3)CC2CCO)o1 (stereo not given) | 15% (active)
36 | O=C(CC1NCCNC1=O)Nc1ccc(Oc2ccccc2)cc1 (stereo not given) | 1.17% (inactive)
37 | CC(C)CNS(=O)(=O)c1ccc(CCC(=O)NCc2ccc(Cl)cc2)cc1 | 0.62% (inactive)
38 | COc1ccc(S(=O)(=O)N2CCN(CC(=O)N3c4ccccc4CC3C)CC2)cc1OC (stereo not given) | 22.4% (active)
39 | CCC(C)(C)NC(=O)CN(C(=O)CCC(=O)Nc1cc(C)ccn1)c1ccc2c(c1)OCCO2 | 2.5% (inactive)
40 | CCOC(=O)C1=C(O)/C(=C/c2ccc(OCC(=O)Nc3ccc(C)cc3)cc2)N=C1C | 23.3% (active)
41 | Cc1cc(C(C)(C)C)oc1C(=O)N(CC(=O)NC1CCCC1)Cc1ccc(Cl)cc1 | 2.84% (inactive)
42 | Cc1cccc(OCC(=O)Nc2ccccc2F)c1 | 0.76% (inactive)
43 | Cc1nc(C(=O)NCc2ccccc2)sc1C1(C)CC(c2cccnc2)=NO1 (stereo not given) | 6.13% (inactive)
44 | COc1ccc(C2CC(c3cccs3)=Nc3ccccc3S2)cc1OC (stereo not given) | 0.29% (inactive)
45 | O=C(NCC(F)(F)F)Nc1nnc(C(F)(F)F)s1 | 4% (inactive)
46 | O=c1/c(=C/c2ccc(CNS(=O)(=O)c3ccccc3)o2)sc2n1CCN=2 | -6.78% (inactive)
47 | O=C(Cn1nnc(-c2ccccc2)n1)N/N=C/c1ccc(-c2ccc(Cl)cc2)o1 | 1.41% (inactive)
48 | COc1ccc(C(=O)NCc2ccc(C)cc2)cc1S(=O)(=O)N1CCCC1 | 5.16% (inactive)

Row | Compound | activation
49 | CCCN(CC1CC1)C(=S)NC(=O)c1ccccc1Br | -3.6% (inactive)
50 | CC[C@]12c3[nH]c4ccc(Cl)cc4c3CCN1C(=O)[C@@H](CC(=O)NCCCOC)C[C@@H]2C(=O)N1CCN(C(=O)c2ccco2)CC1 | -0.61% (inactive)
51 | Cc1cc(C)c(S(=O)(=O)NCC(c2ccc3c(c2)OCO3)N2CCOCC2)c(C)c1 (stereo not given) | -4.07% (inactive)
52 | CC1CCN(S(=O)(=O)c2nnc(NC(=O)COc3ccccc3F)s2)CC1 | 18.1% (active)
53 | O=C(CSc1nncn1-c1cccnc1)N1CCOCC1 | 1.54% (inactive)
54 | O=C(CC1Nc2ccccc2NC1=O)Nc1ccccc1 (stereo not given) | 17% (active)
55 | CCOC(=O)C(C)n1cnc2c(nnn2-c2ccc(F)cc2)c1=O (stereo not given) | 0.23% (inactive)
56 | CC(C)OC(=O)c1sc2nc3c(cc2c1N)C(=O)CCC3 | 5.9% (inactive)
57 | O=C(c1noc2c1CCCC2)N1CCc2ccccc2C1 | 5.42% (inactive)
58 | O=C(CSc1nncs1)NC1CCCc2ccccc21 (stereo not given) | -2.59% (inactive)
59 | CCSc1nc2sc3c(c2c(=O)[nH]1)CC(C)(C)OC3 | 2.29% (inactive)
60 | CC[C@]12c3[nH]c4cc(CCC(=O)N(C)C)ccc4c3CCN1C(=O)[C@@H](CC(=O)NCc1ccco1)C[C@@H]2C(=O)N1CCN(C(=O)c2ccco2)CC1 | -2.65% (inactive)
61 | NS(=O)(=O)c1ccc(CNC(=S)NC(=O)c2ccco2)cc1 | -0.69% (inactive)
62 | COC(=O)c1cc(C(=O)OCC(=O)Nc2cc(C)on2)cc([N+](=O)[O-])c1 | 14.7% (active)
63 | CC[C@]12c3[nH]c4cc(CCC(=O)N(C)C)ccc4c3CCN1C(=O)[C@@H](CC(=O)NCCCn1ccnc1)C[C@@H]2C(=O)N1CCN(C(=O)C2CC2)CC1 | 2.93% (inactive)
64 | NC(=O)C1(N2CCCCC2)CCN(C2CC(=O)N(Cc3ccc(N4CCCC4=O)cc3)C2=O)CC1 (stereo not given) | 1.47% (inactive)
65 | Cc1ccc2c(C)c(C(=O)N3CCC(N4CCC(C(=O)NC5CC5)CC4)CC3)oc2c1 | -4.49% (inactive)
66 | OC(CN=c1sc2ccccc2n1CC(O)COc1ccccc1)COc1ccccc1 (stereo not given) | 7.91% (inactive)
67 | O=C(NCc1ccccc1)C(=O)NCC1OCCN1S(=O)(=O)c1ccc(Br)cc1 (stereo not given) | 5.82% (inactive)
68 | COc1c(O)cc2oc(-c3ccc(O)c(O)c3)cc(=O)c2c1O | -1.01% (inactive)
69 | CCc1ccc(C2N3CC4([N+](=O)[O-])CN2CC([N+](=O)[O-])(C3)C4(C)C)cc1 (stereo not given) | 2.6% (inactive)
70 | CCc1cc2c(NC3CCCC3)ncnc2s1 | 0.57% (inactive)
71 | O=C(CCNS(=O)(=O)c1ccccc1C(F)(F)F)NCc1ccc2c(c1)OCO2 | -3.01% (inactive)
72 | CC[C@]12c3[nH]c4cc(CCC(=O)N(C)C)ccc4c3CCN1C(=O)[C@@H](CC(=O)NCCCN(C)C)C[C@@H]2C(=O)N1CCN(C(=O)c2ccco2)CC1 | 4.2% (active)

Row | Compound | activation
73 | O=C(CNCc1ccco1)Nc1cc(S(=O)(=O)N2CCOCC2)ccc1N1CCCC1 | 16.7% (active)
74 | O=C(Nc1ccccc1Cl)O/N=C(/c1ccccc1)c1ccccn1 | 12.7% (active)
75 | COc1ccc(-c2nc(CS(=O)(=O)CC(=O)NCc3cccc(Br)c3)c(C)o2)cc1 | 4.07% (inactive)
76 | Cc1ccc(C)c(N2CCN(S(=O)(=O)c3ccc4c(c3)oc(=O)n4C)CC2)c1 | 0.11% (inactive)
77 | Cc1ccc(C)c(N2CCN(S(=O)(=O)c3c(C)[nH]c(C)c3C(=O)N3CCCC3)CC2)c1 | 0.83% (inactive)
78 | Cc1ccc(C(=O)Nc2ccc3c(c2)OCCO3)cc1S(=O)(=O)N1CCOCC1 | 0.67% (inactive)
79 | O=C(Nc1cccc(S(=O)(=O)N2CCCC2)c1)c1cncc(Br)c1 | 0.81% (inactive)
80 | CCOc1cc(N2CCOCC2)c(OCC)cc1NC(=O)c1cc(C)nc2ccccc12 | 14.2% (active)
81 | Cc1ccc(/C=C2\CCn3c2nc2cc(C(=O)O)ccc2c3=O)c(C)c1 | 14.2% (active)
82 | Cc1ccc(C(=O)Nc2nc3ccc(Cl)cc3s2)o1 | 5.48% (inactive)
83 | Cc1cc(-c2ccc(C)c(S(=O)(=O)NCCCN(Cc3ccccc3)C(C)C)c2)on1 | -3.67% (inactive)
84 | CCOC(=O)C1CCCN(S(=O)(=O)c2ccc(-n3cnnn3)c(C)c2)C1 (stereo not given) | 1.69% (inactive)
85 | COc1ccc(/C=C(\NC(=O)c2ccc(OCC(C)C)cc2)C(=O)OCc2ccco2)cc1 | -0.73% (inactive)
86 | COc1ccc(C(=O)NC2=NCCS2)c(OC)c1 | 4.66% (inactive)
87 | CCc1nnc(NC(=O)CSCc2cc(=O)n3cc(C)sc3n2)s1 | -1% (inactive)
88 | Cc1ccc(CNC(=O)[C@@H](NC(=O)Cc2ccccc2)C(C)C)cc1 | -1.89% (inactive)
89 | Cc1nc2ccccc2c(C(=O)O)c1-c1ccccn1 | -0.26% (inactive)
90 | Cc1ccc2nc(SC(C)C(=O)NCc3ccco3)[nH]c2c1 (stereo not given) | -4.41% (inactive)
91 | CCN(CC(=O)Nc1ccc(S(=O)(=O)N2CCCC2)cc1)CC(=O)Nc1cccc(OC)c1 | -2.62% (inactive)
92 | Cc1ccc2nc(-c3ccncc3)cc(C(=O)Nc3ccc(OC(F)F)cc3)c2c1 | 1.14% (inactive)
93 | O=C(c1cnc(Cl)c(Cl)c1)N1CCN(S(=O)(=O)c2ccc(F)cc2)CC1 | -1.02% (inactive)
94 | CCOC(=O)c1c(NC(=O)CSc2cn(CC)c3ccccc23)sc2c1CCC2 | -4.94% (inactive)
95 | NC(=O)C1(C(N)=O)OC1c1ccc(Cl)cc1Cl (stereo not given) | 3.12% (inactive)
